A selection: hits, their analogues and other compounds. The true share with any hit is near 4%.
RecA intein inh: inhibitors of M. tuberculosis RecA intein splicing | P9WHJ3 | cell-free RecA intein splicing, fluorescence | inhibition, % (concentration not given with the values) | 0.75% of 290,000 active; in the data active means inhibition above about 30%;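 further: 0% = vehicle wells and 100% = reference inhibitor control wells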
Mtb betalactam: beta-lactam sensitization of Mtb H37Rv | M. tuberculosis H37Rv growth with meropenem, percent inhibition | inhibition, % at 25 µM | 0.27% of 330,000 active; call rule not given here;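 further: growth measured after seven days incubation then overnight dye step; 0% = bacteria only wells and 100% = bacteria with antibiotic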
Rv3671c inh: Rv3671c (M. tuberculosis) protease inhibition | AID 2606 | P9WHR9 | inhibition, % at 5.96 µM | 0.048% of 320,000 active; in the data active means inhibition above about 38%;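 further: extracellular domain of Rv3671c used as enzyme; 0% = enzyme with DMSO and 100% = no enzyme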
GDH-TPI counter-1: GDH-TPI coupled enzyme inhibition counter-screen | inhibition, % at 4.8 µM | GDH-TPI coupled enzyme counterscreen, NADH absorbance | 1.2% of 360,000 active; in the data active means inhibition above about 30%;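 further: 0% = DMSO wells and 100% = wells lacking the enzyme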
FBA Mtb inh: inhibits M. tuberculosis FBA enzyme. P9WQA3. purified M. tuberculosis FBA, fluorescence read-out. inhibition, % at 1 µM. 2.3% of 360,000 active. AID 588726;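 further: 0% = vehicle and 100% = reference inhibitor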
Mtb UGM inh: blocks M. tuberculosis UGM enzyme; purified UGM, fluorescence polarization probe displacement; inhibition, % at 10 µM; 0.06% of 320,000 active; AID 504406; in the data active means inhibition above about 10%, passing the limit was not always enough
Target sequence (P9WIQ1 whole entry, looked up): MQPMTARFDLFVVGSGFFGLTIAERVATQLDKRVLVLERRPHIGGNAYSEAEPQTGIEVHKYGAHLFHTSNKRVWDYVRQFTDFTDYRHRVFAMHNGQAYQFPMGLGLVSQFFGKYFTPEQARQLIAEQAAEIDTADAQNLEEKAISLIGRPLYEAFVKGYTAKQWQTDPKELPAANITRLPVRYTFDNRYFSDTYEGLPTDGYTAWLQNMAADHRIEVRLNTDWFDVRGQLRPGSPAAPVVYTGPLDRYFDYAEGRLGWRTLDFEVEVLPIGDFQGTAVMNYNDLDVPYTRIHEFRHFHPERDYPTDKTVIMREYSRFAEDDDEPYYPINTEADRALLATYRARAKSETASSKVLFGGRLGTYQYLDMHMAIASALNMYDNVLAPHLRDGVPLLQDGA
Mtb FBA inh conf: Mtb FBA inhibition, confirmed; 78% of 5,600 active; purified M. tuberculosis FBA, fluorescence read-out; inhibition, % at 1 µM; shares compounds with FBA Mtb inh;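 further: 0% = vehicle wells and 100% = reference inhibitor wells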
GDH-TPI counter-2: counter-screen for M. tuberculosis FBA inhibitors: GDH-TPI coupled enzyme inhibition | GDH-TPI coupled enzyme counterscreen, fluorescence | shares compounds with FBA Mtb inh | 81% of 5,600 active | AID 652141 | inhibition, % at 1 µM; in the data active means inhibition above about 10%
GDH-TPI dose: GDH-TPI dose response counter-screen for Mtb FBA | GDH-TPI coupled enzyme assay, fluorescence, artifact counterscreen | shares compounds with FBA Mtb inh | IC50, µM | 79% of 170 active; call rule not given here
* marks the source's active call; other numbers are inactive results; / = no result given; + = active, no number. Unless noted, no stated cut-off is given here; in the data, active means inhibition above about 27%; inactive means the rest.

SMILES	RecA intein inh	Mtb betalactam	Rv3671c inh	GDH-TPI counter-1	FBA Mtb inh	Mtb UGM inh	Mtb FBA inh conf	GDH-TPI counter-2	others
O=C(CSC1=NCCS1)Nc1nc2ccccc2s1	28	8	-3	13	4	2	/	/
CCCc1cc(=O)n2[nH]c(-c3ccccc3)cc2n1	-1	2	2	0	18	3	/	/
Cc1cccn2c(=O)c3cc(C#N)c(=NC(=O)c4cccs4)n(CC(C)C)c3nc12	-81	-9	0	1	35*	0	+	190*
CCOC(=O)c1nnc2cc(C)nn2c1C	2	-10	1	1	0	2	/	/
O=C(COc1ccc2ccc(=O)oc2c1)Nc1ccc(CCO)cc1	1	3	-4	18	7	1	/	/
CCCCC(=O)Nc1cc(N(C)C)nc2ccccc12	0	-5	7	14	35*	0	+	+
CC1Sc2ccc(C(=O)N(CCc3ccccc3)Cc3ccccc3)cc2NC1=O (centres undefined)	/	/	/	14	4	/	/	/
COc1cccc(CC(NC(C)=O)C(=O)NC2CCN(c3nc(C)cc(C)c3C#N)CC2)c1 (centres undefined)	-2	0	-6	-3	29*	-1	58*	52*
O=C1Nc2ccc(S(=O)(=O)N(CCO)CCO)c3cccc1c23	-2	4	/	8	32*	1	0	-5
O=C(NCCO)c1ccc2[nH]c3ccccc3c2c1	-1	-1	0	-11	35*	0	-2	-4
COc1ccc2nc(/N=C(\N)NC(=O)C(C)(C)C)nc(C)c2c1	-5	96	7	5	46*	0	10	-4	GDH-TPI dose=3.6*
O=S(=O)(Nc1nc2cc3c(cc2nc1Cl)OCCO3)c1ccccc1	-43	4	-2	3	48*	-2	61*	37*
OC[C@@H]1[C@@H](c2ccccc2)C(c2cccc(Cl)c2)=NN1c1ccccc1	/	/	/	-6	50*	/	122*	134*
CC1CCCC(NC(=O)c2cccc(S(=O)(=O)N3CCOCC3)c2)C1C (centres undefined)	/	/	/	9	18	/	/	/
COc1ccc2cc(-c3cc(C(=O)OCC(=O)NC4CCS(=O)(=O)C4)c4ccccc4n3)ccc2c1 (centres undefined)	-20	-6	-13	12	28*	1	122*	96*
CN(C)CCCNc1ncnc2sc(-c3ccccc3)cc12	-2	-8	-14	6	20	2	/	/
CCOP(=O)(OCC)c1nc(-c2ccc(F)cc2)oc1NCc1ccccc1	5	-2	-1	3	77*	0	46*	29*
COc1ccc(-n2nc3ccc(N)cc3n2)cc1Cl	/	8	-9	24	64*	-2	50*	44*
Cc1cc(NC(=O)CCC(=O)N(CC(=O)NCC2CCCO2)c2ccc(F)c(Cl)c2)no1 (centres undefined)	/	-3	-2	-1	0	0	/	/
COc1ccc(CNC(=S)N/N=C/c2ccc(OC)c(OC)c2)cc1	0	-4	-4	5	8	0	/	/
Cc1ccccc1OCCn1cc(C(=S)N2CCN(C)CC2)c2ccccc21	4	4	1	3	0	-1	/	/
O=C(Nc1ccc([N+](=O)[O-])cc1)C1COc2ccccc2O1 (centres undefined)	2	5	-9	14	0	1	/	/
CCc1cc(=O)oc2cc(C)cc(OC(C)C(=O)NCCN3CCOCC3)c12 (centres undefined)	1	0	5	1	44*	3	2	1
Cc1c(CCC(=O)NCC(=O)NCC(=O)O)c(=O)oc2cc3oc4c(c3cc12)CCCC4	0	-3	12	21	35*	-1	-3	-4
COC(=O)c1ccc2nc(NC(=O)C(C)(C)C)sc2c1	0	70	4	-2	-4	2	/	/
SMILES	RecA intein inh	Mtb betalactam	Rv3671c inh	GDH-TPI counter-1	FBA Mtb inh	Mtb UGM inh	Mtb FBA inh conf	GDH-TPI counter-2	others
O=C1Nc2ccc(S(=O)(=O)N3CCCC3)c3cccc1c23	-8	5	-4	15	6	0	/	/
CNc1cc(-c2ccc(OC)c(OC)c2)ncn1	/	/	/	13	24	/	/	/
Cc1ccn2c(NCc3ccccc3)c(-c3cccc(SC4CCCCC4)c3)nc2c1	/	2	11	13	28*	4	39*	30*
COCCCNC(=O)c1nc2ccccc2c(=O)n1NC(=O)Nc1c(Cl)cccc1Cl	7	1	-13	2	1	2	/	/
CCn1cc(C(=O)NCc2ccc(C)o2)c2cc(OC)c(OC)cc2c1=O	12	-6	3	7	0	0	/	/
Cc1cccc(OC(C)C(=O)N2CCN(Cc3ccc4c(c3)OCO4)CC2)c1 (centres undefined)	2	-26	1	26	1	2	/	/
Nc1nc(-c2ccc3c(c2)CCCC3)cs1	/	-12	-2	5	12	0	/	/
Cc1c(C)c2cc(Cl)c(OC(C)C(=O)NCCN3CCOCC3)cc2oc1=O (centres undefined)	-1	-1	1	0	20	1	/	/
N#C/C(=C\c1ccccn1)c1ccccn1	-1	1	8	17	2	-1	/	/
COC(=O)c1oc2nc(C)cc(C)c2c1N	1	2	-2	16	69*	-1	47*	40*
CC(C)Oc1cccc(-c2cc(C(=O)NC(=S)N(C)c3ccccc3C(=O)O)c3ccccc3n2)c1	5	11	-3	13	42*	3	5	-4
Nc1nnn(CC(=O)N/N=C/C=C/c2ccccc2)n1	0	20	-6	15	3	5	/	/
CC(=O)Oc1ccc(/C=C2/Oc3ccccc3C2=O)cc1	0	92	-9	24	2	1	/	/
O=C(NCc1ccc(F)cc1)c1cc(C2CCCN(S(=O)(=O)c3ccccc3)C2)on1 (centres undefined)	/	/	/	6	-2	/	/	/
COC(=O)c1ccc(C(=O)N2CCCCCC2(C)C(=O)NC(C)C)cc1 (centres undefined)	/	/	/	7	-4	/	/	/
O=C(/C(=C/c1ccc(Cl)cc1)c1nc2ccccc2[nH]1)c1ccccc1	0	7	-14	17	-1	-1	/	/
c1ccc(CNc2c(-c3cccc(SC4CCCCC4)c3)nc3ccccn23)cc1	/	8	5	16	46*	2	100*	65*
Cc1cc(N2CCCCC2)nc2ccc(NC(=O)CCC(=O)NCCC(C)C)cc12	-1	-8	-1	2	54*	-1	-5	-4
Cc1ccc(-c2cc(C(=O)NCCCN3CCCC3)c3ccccc3n2)cc1C	-4	7	-6	10	35*	-3	95*	57*

High-throughput results (PubChem)
